Source: PubChem BioAssay
Shown are actives, neighbours in structure and some others; about 22% of the full set was active somewhere.
Measles CPE = compounds protecting cells from measles virus cytopathic effect, primary screen, measles RdRp inhibitor project, single point, MLSMR library, absorbance. Measles virus-infected cells, CPE protection. protection (pct of control), % at 4 µM. hit rate 1.5% among 140,000; in the data active = protection mostly above about 24%, no sharp cut-off; inactive = mostly below about 26%
CYP2C19 activ = human CYP2C19 activators, primary screen, biochemical, luminescence. Cytochrome P450 2C19 (Homo sapiens), P33261. recombinant CYP2C19, luciferin-H EGE luminescence; stronger effect = higher value; 0 = fully inhibited enzyme, 1 = untreated enzyme. activation factor at 5 µM. 96,000 tested, under 10 active;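 active = activation factor of at least 2 at 5 µM in the primary screen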;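 note: 0 = wells with 2.5 mM tranylcypromine and 1 = vehicle-only wells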
Target sequence (P33261 whole entry, looked up): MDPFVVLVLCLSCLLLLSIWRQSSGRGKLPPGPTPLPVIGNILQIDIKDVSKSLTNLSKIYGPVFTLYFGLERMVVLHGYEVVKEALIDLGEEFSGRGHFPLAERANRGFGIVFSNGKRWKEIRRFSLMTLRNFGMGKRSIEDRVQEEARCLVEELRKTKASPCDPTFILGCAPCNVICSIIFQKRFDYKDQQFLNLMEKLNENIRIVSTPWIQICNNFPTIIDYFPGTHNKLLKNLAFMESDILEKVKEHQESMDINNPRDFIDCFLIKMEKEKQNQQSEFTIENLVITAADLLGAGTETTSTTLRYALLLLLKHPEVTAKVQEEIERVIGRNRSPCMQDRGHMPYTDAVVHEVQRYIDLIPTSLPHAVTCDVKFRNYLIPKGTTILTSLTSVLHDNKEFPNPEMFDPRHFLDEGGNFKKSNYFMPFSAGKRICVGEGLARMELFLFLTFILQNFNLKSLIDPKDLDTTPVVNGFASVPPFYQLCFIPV
CYP2C9 inhib = blockers of cytochrome P450 2C9 activity – biochemical, luminescence, ADME assay, primary screen; hit rate 20% among 96,000; P11712; inhibition, % at 5 µM; CYP2C9 Supersomes, luciferin-H conversion; AID 777, 2007;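 active = blocking of liver enzyme CYP2C9 beyond about 50% at 5 µM, limit read from the data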
CYP2C9 activ = human CYP2C9 activators, primary screen, biochemical, luminescence; recombinant CYP2C9, luciferin-H conversion; stronger effect = higher value; factor 1 = untreated enzyme, 0 = blocked; AID 1024, 2008; activation factor at 5 µM; hit rate 1.4% among 96,000;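 active = activation factor of 2 or more for CYP2C9 at a 5 µM dose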;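 note: 0 = sulfaphenazole-blocked wells and 1 = vehicle-only wells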
CYP2C19 inhib = blockers of cytochrome P450 2C19 activity – biochemical, luminescence, ADME assay, primary screen. P33261. inhibition, % at 5 µM. CYP2C19 Supersomes, luciferin-H EGE luminescence, 30 min. hit rate 21% among 96,000;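 active = CYP2C19 inhibition above a set limit at 5 µM in the primary screen, cut at about 50% in these data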;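 note: plate controls were negative control wells for no effect and 2.5 mM tranylcypromine positive control for full effect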
* hit, by the source's call.

What do the screens show for `COc1cc(S(=O)(=O)N2CCOCC2)ccc1NC(=O)CSc1nnc(N)s1`?
Measles CPE: 22.5; CYP2C19 activ: 0.9; CYP2C9 inhib: 46.8; CYP2C9 activ: 0.5; CYP2C19 inhib: 13.3

How did CCOC(=O)CC1C(=O)NCCN1C(=O)Nc1ccc(Cl)cc1 (stereo unspecified) do in these assays?
Measles CPE: 13.1; CYP2C19 activ: 1; CYP2C9 inhib: -6.7; CYP2C9 activ: 1.1; CYP2C19 inhib: 2.2

How did COc1cc(SC)ccc1C(=O)NCCOc1ccc(F)cc1 do in these assays?
Measles CPE: 14.1

Results for O=C1C(SC(F)(F)C(F)F)=C(C(F)(F)F)OC2C3C=CC(C3)C12 (stereo unspecified) ?
Measles CPE: 12.9; CYP2C19 activ: 1; CYP2C9 inhib: -14.5; CYP2C9 activ: 1.1; CYP2C19 inhib: -2.9

What do the screens show for `N#CC1=C2SCN(c3ccccc3)CN2C(=O)CC1c1ccccc1Cl` (stereo unspecified)?
Measles CPE: 7.2; CYP2C19 activ: 0.7; CYP2C9 inhib: 61.4*; CYP2C9 activ: 0.4; CYP2C19 inhib: 27.0

Results for Cc1sc2c(=O)n3c(nc2c1C(=O)NC1CCCCC1)CCCCC3 ?
Measles CPE: 10.4; CYP2C19 activ: 0.2; CYP2C9 inhib: 95.7*; CYP2C9 activ: 0; CYP2C19 inhib: 83.9*

Results for COc1ccc(S(=O)(=O)N2CCCC(C(=O)NCc3ccncc3)C2)cc1 (stereo unspecified) ?
Measles CPE: 11.9; CYP2C19 activ: 0; CYP2C9 inhib: 99.0*; CYP2C9 activ: 0; CYP2C19 inhib: 99.4*

How did Cc1ccc(-c2nnc(SCC(=O)N3CCCC3)o2)cc1C do in these assays?
Measles CPE: 14.6; CYP2C19 activ: 0.5; CYP2C9 inhib: -71.4; CYP2C9 activ: 1.7; CYP2C19 inhib: 52.6*

How did Cc1ccc(C)n1-n1c(C)nc2sc3c(c2c1=O)CCCCC3 do in these assays?
Measles CPE: 2.6; CYP2C19 activ: 0.9; CYP2C9 inhib: 8.4; CYP2C9 activ: 0.9; CYP2C19 inhib: 10.8

Results for COCCOC(=O)c1c(C)oc2ccc(OC(=O)c3c(OC)cccc3OC)cc12 ?
Measles CPE: 22.3; CYP2C19 activ: 0.1; CYP2C9 inhib: 95.8*; CYP2C9 activ: 0; CYP2C19 inhib: 92.7*

Results for COc1cc2cc(CN(CCO)S(=O)(=O)c3ccccc3Cl)c(=O)[nH]c2cc1OC ?
Measles CPE: 19.7; CYP2C19 activ: 0.9; CYP2C9 inhib: 55.3*; CYP2C9 activ: 0.4; CYP2C19 inhib: 12.1

What do the screens show for `CCC(=O)N(Cc1cc(=O)[nH]c2ccccc12)C1CCCCC1`?
Measles CPE: 7.1; CYP2C19 activ: 1.1; CYP2C9 inhib: 3.2; CYP2C9 activ: 1; CYP2C19 inhib: -5.7

Results for CCOC(=O)c1c(NC(=O)Cn2nnc(-c3ccc(Cl)cc3)n2)sc(C)c1C ?
Measles CPE: 4.0; CYP2C19 activ: 0.9; CYP2C9 inhib: 17.6; CYP2C9 activ: 0.8; CYP2C19 inhib: 7.0

How did Cc1cc(C)nc(N/C(=N\S(=O)(=O)Cc2ccccc2)Nc2cccc(Cl)c2C)n1 do in these assays?
Measles CPE: 8.0; CYP2C19 activ: 1; CYP2C9 inhib: 2.0; CYP2C9 activ: 1; CYP2C19 inhib: -0.4

Results for Cc1ccc2nsnc2c1S(=O)(=O)N1CCN(Cc2ccc3c(c2)OCO3)CC1 ?
Measles CPE: 23.9; CYP2C19 activ: 0; CYP2C9 inhib: 72.9*; CYP2C9 activ: 0.3; CYP2C19 inhib: 97.3*

Results for CN=C(c1ccco1)n1c(=S)nc(-c2ccco2)n(C)c1=S ?
Measles CPE: 10.2; CYP2C19 activ: 0.2; CYP2C9 inhib: 65.8*; CYP2C9 activ: 0.3; CYP2C19 inhib: 78.6*

What do the screens show for `Cc1cc(C)nc(NC(=O)/C=C/c2ccc3c(c2)OCO3)c1`?
Measles CPE: 3.5

How did CC1CCN(c2nc(-c3ccccc3O)nc3ccccc23)CC1 do in these assays?
Measles CPE: 38.1*; CYP2C19 activ: 1; CYP2C9 inhib: 21.0; CYP2C9 activ: 0.8; CYP2C19 inhib: -3.3

What do the screens show for `C=C(C)COc1ccc(-c2[nH]ncc2-c2ccccc2OC)c(O)c1`?
Measles CPE: 7.6; CYP2C19 activ: 0.3; CYP2C9 inhib: 89.3*; CYP2C9 activ: 0.1; CYP2C19 inhib: 74.7*

What do the screens show for `CCC(=O)Nc1ccc2nc(C3CC3)n(Cc3ccccc3)c(=O)c2c1`?
Measles CPE: 10.2; CYP2C19 activ: 1; CYP2C9 inhib: -2.5; CYP2C9 activ: 1; CYP2C19 inhib: -2.8

Results for Cc1ccc(CN(c2ccc(C(=O)N3CCOCC3)cc2)S(C)(=O)=O)cc1 ?
Measles CPE: 3.5; CYP2C19 activ: 0.9; CYP2C9 inhib: 14.9; CYP2C9 activ: 0.9; CYP2C19 inhib: 12.9

How did Cc1ccc(-c2noc(CN(C(=O)CCN3C(=O)c4ccccc4C3=O)C(C)C)n2)cc1 do in these assays?
Measles CPE: 11.7; CYP2C19 activ: 0.8; CYP2C9 inhib: 31.1; CYP2C9 activ: 0.7; CYP2C19 inhib: 24.3

Results for O=C(Nc1ccc2c(c1)nc1n2CCSC1)c1ccccc1 ?
Measles CPE: 2.2; CYP2C19 activ: 0.6; CYP2C9 inhib: 54.0*; CYP2C9 activ: 0.5; CYP2C19 inhib: 38.5

How did CCC1CCC(C(=O)NNC(=O)OC)CC1 (stereo unspecified) do in these assays?
Measles CPE: 17.7

Results for COc1ccc(Cl)cc1S(=O)(=O)N1CCN(C(=O)COc2ccccc2)CC1 ?
Measles CPE: 3.9; CYP2C19 activ: 0.4; CYP2C9 inhib: -60.4; CYP2C9 activ: 1.6; CYP2C19 inhib: 61.8*

What do the screens show for `Cc1cccc(CS(=O)(=O)Cc2ccc(C(=O)NCc3cccnc3)o2)c1`?
Measles CPE: 9.7; CYP2C19 activ: 0.2; CYP2C9 inhib: -14.5; CYP2C9 activ: 1.1; CYP2C19 inhib: 82.0*

What do the screens show for `CC(C)(CSc1ccccn1)NS(=O)(=O)c1ccccc1`?
Measles CPE: 8.2

Results for CCOc1cc(CNCCc2ccc(S(N)(=O)=O)cc2)cc(Cl)c1OCc1ccccc1 ?
Measles CPE: 17.8; CYP2C19 activ: 0.8; CYP2C9 inhib: 22.3; CYP2C9 activ: 0.8; CYP2C19 inhib: 23.3

Results for COc1cccc(C2CC(=O)N3CN(c4cccc(Cl)c4C)CSC3=C2C#N)c1OC (stereo unspecified) ?
Measles CPE: 13.6; CYP2C19 activ: 0.9; CYP2C9 inhib: 97.4*; CYP2C9 activ: 0; CYP2C19 inhib: 8.1

What do the screens show for `Cc1nn(S(=O)(=O)N(C)C)c(C)c1CN1C(=O)c2ccccc2C1=O`?
Measles CPE: 8.7; CYP2C19 activ: 0.8; CYP2C9 inhib: 9.5; CYP2C9 activ: 0.9; CYP2C19 inhib: 21.8

Results for Cc1ccccc1Cn1nc(C)c(NC(=O)/C=C/c2cnn(C)c2C)c1C ?
Measles CPE: 12.7

How did Cc1ccccc1-n1c(SCC(=O)N2CCCC2)nnc1-c1ccccn1 do in these assays?
Measles CPE: 3.0; CYP2C19 activ: 0.8; CYP2C9 inhib: 17.8; CYP2C9 activ: 0.8; CYP2C19 inhib: 21.0
